The record followed here is PubChem BioAssay (EPA / NIEHS).

Values joined by “and” are separate entries in the source; they are usually repeats but may differ in a detail not shown here. Equal values may be shown once. Inconclusive results are not listed. Active and inactive are the calls of the source. Rule for the calls: active = hit-call score of the fitted dose curve at least 0.9, where 1 is the maximum; inconclusive = response in the unintended direction; inactive = score below 0.9.

For this assay, the target named is human Epidermal Growth Factor Receptor (EGFR), EGFR (gene 1956) (UniProt P00533). As to the kind of experiment: NVS_ENZ_hEGFR: NovaScreen (NVS) Enzymatic Assay for human Epidermal Growth Factor Receptor (EGFR) (AID 2283151). How it is done: NVS_ENZ_hEGFR is a biochemical, single-readout assay that uses extracted gene-proteins in a cell-free assay. Measurements were taken 1 hour after chemical dosing in a 384-well plate.NVS_ENZ_hEGFR is one of one assay component(s) measured or calculated from the NVS_ENZ_hEGFR assay. It is designed to make measurements of enzyme activity, a form of enzyme reporter, as detected with fluorescence intensity signals by Fluorescence and electrophoretic mobility shift technology.Data from the assay component NVS_ENZ_hEGFR was analyzed into 1 assay endpoint. This assay endpoint, NVS_ENZ_hEGFR, was analyzed in the positive analysis fitting direction relative to DMSO as the negative control and baseline of activity. Using a type of enzyme reporter, loss-of-signal activity can be used to understand changes in the enzymatic activity as they relate to the gene EGFR. Furthermore, this assay endpoint can be referred to as a primary readout, because this assay has produced multiple assay endpoints where this one serves a enzymatic activity function. To generalize the intended target to other relatable targets, this assay endpoint is annotated to the kinase intended target family, where the subfamily is receptor tyrosine kinase.
Chain of human Epidermal Growth Factor Receptor (EGFR), EGFR (gene 1956) (P00533 whole entry, looked up): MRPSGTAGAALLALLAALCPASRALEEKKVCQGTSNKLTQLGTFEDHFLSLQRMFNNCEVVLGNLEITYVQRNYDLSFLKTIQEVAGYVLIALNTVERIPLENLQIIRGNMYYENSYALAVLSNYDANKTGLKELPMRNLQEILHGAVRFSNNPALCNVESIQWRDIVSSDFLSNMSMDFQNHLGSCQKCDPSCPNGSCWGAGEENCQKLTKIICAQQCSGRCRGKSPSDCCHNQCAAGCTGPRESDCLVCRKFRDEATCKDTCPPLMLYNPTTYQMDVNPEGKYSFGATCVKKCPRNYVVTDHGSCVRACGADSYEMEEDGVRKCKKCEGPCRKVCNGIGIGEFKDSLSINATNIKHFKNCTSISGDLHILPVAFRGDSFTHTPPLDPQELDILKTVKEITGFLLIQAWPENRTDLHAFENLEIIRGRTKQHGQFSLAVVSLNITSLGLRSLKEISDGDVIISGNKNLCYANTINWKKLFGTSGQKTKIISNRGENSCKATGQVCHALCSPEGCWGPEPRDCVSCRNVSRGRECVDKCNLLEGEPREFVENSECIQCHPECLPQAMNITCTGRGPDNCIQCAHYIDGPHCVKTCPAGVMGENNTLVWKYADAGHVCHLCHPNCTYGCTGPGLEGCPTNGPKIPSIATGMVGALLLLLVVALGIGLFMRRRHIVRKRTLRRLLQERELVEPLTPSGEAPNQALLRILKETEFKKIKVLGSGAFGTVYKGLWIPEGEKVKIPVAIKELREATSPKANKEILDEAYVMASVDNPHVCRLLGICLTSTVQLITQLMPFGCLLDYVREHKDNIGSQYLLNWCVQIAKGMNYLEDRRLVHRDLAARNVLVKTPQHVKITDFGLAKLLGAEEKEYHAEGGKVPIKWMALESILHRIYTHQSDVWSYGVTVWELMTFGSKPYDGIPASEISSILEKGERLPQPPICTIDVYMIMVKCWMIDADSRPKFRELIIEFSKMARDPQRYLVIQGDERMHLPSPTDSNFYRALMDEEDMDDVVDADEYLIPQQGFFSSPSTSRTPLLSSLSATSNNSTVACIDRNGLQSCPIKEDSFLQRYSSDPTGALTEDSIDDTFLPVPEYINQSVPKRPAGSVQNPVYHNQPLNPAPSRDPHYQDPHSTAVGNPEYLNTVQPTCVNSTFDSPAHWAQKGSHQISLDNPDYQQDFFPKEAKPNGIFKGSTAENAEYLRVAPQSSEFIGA
Binding assays used specific radioligands (tritiated, iodinated) with non-radioactive competitive displacement ligands in agonist or antagonist protocols (as indicated) and various reference compounds and inhibitors to titrate specific binding to receptors and transporters. Most enzyme assays (CYPs, kinases, phosphatases, proteases, HDACs) used recombinant protein and specific substrates (fluorescence mostly, some colorimetric and radioactive) and inhibitors, followed by a biochemical separation of substrate and product. All assays for the biochemical HTS were initially run in duplicate at a single concentration (10 uM for CYP450 assays and 25 uM for all others). Assay-chemical combinations meeting a pre-defined threshold (e.g., 30% inhibition and other criteria defined below) were then run in singleton concentration-response format with maximum concentration of 20 uM for CYPs and 50 uM for all others. Each assay was run with positive and negative controls, and concurrent controls on every plate. The follow-up (secondary) screen tested active chemical-pairs in concentration series, as well as a few additional assays not tested in the primary screen, some selected negative inactives, and several cases re-run in the concentration series for confirmatory purposes.
Take `CCCCCCCCCCCCc1ccccc1S(=O)(=O)O`: the half-maximal activity concentration (AC50) (as a rule, the concentration at which the activity in the assay is half-maximal) was 12.6 µM (active). In the case of `CC(C)(c1ccc(O)cc1)c1ccc(O)cc1`, the call was inactive.

Consider `NC=O`, for which the result was inactive. Still for that read-out and setting: as for `CCCCCCCC/C=C\CCCCCCCC(=O)OC[C@@H](O)[C@H]1OC[C@H](O)[C@H]1O`, the entry is “inactive”; as for `Cc1ncc([C@@H](CCCCCCc2ccc3c(n2)NCCC3)CC(=O)O)cn1`, “inactive”; as for `CCc1c(C(=O)NN2CCCCC2)nn(-c2ccc(Cl)cc2Cl)c1-c1ccc(Br)cc1`, “inactive”.

Regarding `CCN(Cc1cccc(S(=O)(=O)O)c1)c1ccc(C(=C2C=CC(=[N+](CC)Cc3cccc(S(=O)(=O)O)c3)C=C2)c2ccccc2S(=O)(=O)[O-])cc1`, the AC50 is 12.1 µM (active).

For the molecule `Nc1ccc2c(c1)C(=O)c1ccccc1C2=O`, the molecule was classed as inactive.

Regarding `O=C(c1ccc(O)cc1O)c1ccc(O)cc1O`, the AC50 was 25 µM (active). On to `O=C(O)Cc1cc(I)c(Oc2ccc(O)c(I)c2)c(I)c1`, for which the call was inactive. Consider `COc1c(Cl)ccc(Cl)c1C(=O)O`, for which the result was inactive.

For the molecule `CN1C(=O)N(c2ccccc2Br)Cc2cnc(Nc3ccc4c(c3)OCC(CO)O4)nc21` (stereo not given), the AC50 is 0.00229 µM (active). On to `CN(C)C(=O)NC1(c2ccccc2)CCN(CCC[C@]2(c3ccc(Cl)c(Cl)c3)CCCN(C(=O)c3ccccc3)C2)CC1`, for which the call was inactive. Take `CC/C(=C(/CC)c1ccc(O)cc1)c1ccc(O)cc1`: the molecule was classed as inactive. On to `N#C[C@@H]1CC(F)(F)CN1C(=O)CNC1CC2CCC(C1)N2c1ncccn1` (stereo not given in full), for which the result was inactive. `COc1cc(C(=O)NC2CCN(C)CC2)ccc1Nc1ncc2c(n1)N(C1CCCC1)CC(F)(F)C(=O)N2C`: the AC50 is 12.2 µM (active). `O=C(O)Cc1cc(I)c(Oc2cc(I)c(O)c(I)c2)c(I)c1`: the result was inactive. The same measure, in the same setting: the result for `O=c1[nH]cnc2c1ncn2[C@H]1CC[C@@H](CO)O1` reads “inactive”; that for `CCCC(CCC)C(=O)O`, “inactive”; that for `O=C(Oc1ccccc1)c1cccc(C(=O)Oc2ccccc2)c1`, “inactive”. `Cc1ccc(N)cc1O`: the result was inactive.

Turning to `CCCCCCC(CCCCCCCCCCC(=O)OCC(COC(C)=O)OC(C)=O)OC(C)=O` (stereo not given), the outcome was inactive.

For the molecule `S=C(S)NCCNC(=S)S.[Mn+2].[S-]C([S-])=NCCN=C([S-])[S-].[Zn+2]`, the AC50 was 9.13 µM (active) and 9.55 µM (active) and 21.4 µM (active). Regarding `CCO[Si](CCCNC(N)=O)(OCC)OCC`, the molecule was classed as inactive. Consider `CC(C)CCCCCCOC(=O)C1CCCCC1C(=O)OCCCCCCC(C)C` (stereo not given), for which the molecule was classed as inactive. As for `O=C(OCCCCCOC(=O)c1ccccc1)c1ccccc1`, the molecule was called inactive. Still for that read-out and setting: as for `Cc1ccc2ncccc2c1`, the entry is “inactive”; as for `CC(=O)Oc1ccccc1C(=O)O`, “inactive”. As for `NCCO`, the result was inactive.

As to `CC(C)CCCCCCc1ccc(O)cc1`, the molecule was called inactive. Still for that read-out and setting: as for `COC(=O)[C@H]1[C@H]2C[C@@H]3c4[nH]c5cc(OC)ccc5c4CCN3C[C@H]2C[C@@H](OC(=O)c2cc(OC)c(OC)c(OC)c2)[C@@H]1OC`, the entry is “inactive”. `O=C(O)c1[nH]n(-c2ccc(S(=O)(=O)O)cc2)c(=O)c1N=Nc1ccc(S(=O)(=O)O)cc1`: the call was inactive. `FC(F)(F)C(F)(F)C(F)(F)C(F)(F)C(F)(F)C(F)(F)CCI`: the outcome was inactive. For the molecule `O=C(O)c1cc(N=Nc2ccc(S(=O)(=O)Nc3ccccn3)cc2)ccc1O`, the AC50 was 3.95 µM (active). With `O=C(O)c1cccc(Oc2ccccc2)c1`, the molecule was classed as inactive.
